Drawing on PubChem BioAssay, this text covers growth inhibition, inhibition and outcome for 19 compounds.

Assay [1] is described as follows: antimalarial activity against Dd2 strain (AID 2302;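 active means growth inhibition above 50% at the single 2 µM test dose, taken to imply half-maximal potency below 2 µM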;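 further: 0% = DMSO untreated growth and 100% = chloroquine plus artemisinin killed control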). As to conditions: P. falciparum Dd2 in RBCs, LDH growth readout, 72 h; at 2 µM; active compounds read high.
Assay [2] can be described thus: HepG2 cytotoxicity, primary screen, cytotoxicity control for P. falciparum antimalarial project, cell-based, ATP luminescence (AID 2303;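 active means inhibition above 50%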;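 further: 0% = DMSO wells and 100% = digitonin-killed cells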). Conditions: HepG2 viability, 24-48 h, at 10 µM, active compounds read high.
The target of assay [3] is L-lactate dehydrogenase (Plasmodium falciparum (isolate CDC / Honduras)) (UniProt Q27743). Put plainly: PfLDH activity inhibition – cell lysate, 3D7 strain, counter-screen for P. falciparum growth inhibition project (AID 2304).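 Further: 0% = vehicle and 100% = reference inhibitor.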 As to conditions: P. falciparum 3D7 crude extract, LDH APAD/NBT absorbance; at 2 µM; active compounds read high. (A counterscreen serves to expose hits that act by an unwanted route or on another target.)

The nature of assay [4]: inhibition of 3D7 malaria parasite growth – strain 3D7 (AID 2306).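 Further: 0% = DMSO wells and 100% = chloroquine plus artemisinin control wells.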 Conditions: P. falciparum 3D7 erythrocytic growth, LDH absorbance, 72 h; at 2 µM; active compounds read high.
Assay [5] deals with Calcium-dependent protein kinase 1 (Plasmodium falciparum (isolate 3D7)) (UniProt P62344). Put plainly: PfCDPK1 kinase inhibitors, biochemical, TCAMS library (AID 1159585; cut-off not given, nearly all actives have IC50 up to about 0.98 µM;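 further: inhibitors leave more ATP so luminescence rises with inhibition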). As to conditions: recombinant PfCDPK1, Kinase-Glo ATP depletion luminescence. On the technique in general: In Kinase-Glo more light means more ATP remaining.
Assay [6] concerns the target Plasmodium falciparum protein kinase 6 (PK6, PF3D7_1337100) (UniProt Q8IDW1). Put plainly: PfPK6 kinase inhibitors, biochemical, TCAMS library (AID 1159586). As to conditions: recombinant PfPK6, Kinase-Glo ATP depletion luminescence.
Assay [7] concerns the target Protein kinase 7 (PK7), Plasmodium falciparum 3D7 (PF3D7_0213400) (UniProt Q7YTF7). Put plainly: inhibition of Plasmodium PK7 catalytic activity – biochemical, TCAMS antimalarial set, Kinase-Glo luminescence (AID 1159587). As to conditions: recombinant PfPK7, Kinase-Glo ATP depletion luminescence.
In assay [8] the target is Calcium-dependent protein kinase 4 (Plasmodium falciparum (isolate 3D7)) (UniProt Q8IBS5). Kind of assay: PfCDPK4 kinase inhibitors, biochemical, TCAMS library (AID 1159588; cut-off not given, nearly all actives have IC50 up to about 0.91 µM). Conditions: recombinant PfCDPK4, Kinase-Glo ATP depletion luminescence.

Unmarked numbers belong to inactive results. For some assays here: Results with a measured potency or affinity are listed apart. Calls of active or inactive are those of the source. Unless noted, how the calls were made is not given here.

Chain of Calcium-dependent protein kinase 1 (Plasmodium falciparum (isolate 3D7)) (P62344 whole entry, looked up): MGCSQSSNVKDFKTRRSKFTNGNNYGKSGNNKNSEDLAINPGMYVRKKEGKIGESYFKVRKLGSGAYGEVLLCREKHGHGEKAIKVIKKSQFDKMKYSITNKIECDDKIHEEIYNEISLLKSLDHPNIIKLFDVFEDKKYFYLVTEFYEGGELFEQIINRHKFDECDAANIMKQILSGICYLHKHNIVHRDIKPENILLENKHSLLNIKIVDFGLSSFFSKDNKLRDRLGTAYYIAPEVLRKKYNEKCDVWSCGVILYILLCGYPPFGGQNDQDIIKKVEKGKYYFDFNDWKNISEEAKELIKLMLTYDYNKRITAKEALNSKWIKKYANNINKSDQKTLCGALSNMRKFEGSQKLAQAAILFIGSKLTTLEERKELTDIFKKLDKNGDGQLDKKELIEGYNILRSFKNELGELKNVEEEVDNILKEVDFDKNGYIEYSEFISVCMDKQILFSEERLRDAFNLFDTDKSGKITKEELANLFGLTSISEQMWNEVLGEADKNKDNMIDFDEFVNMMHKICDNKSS
Chain of Plasmodium falciparum protein kinase 6 (PK6, PF3D7_1337100) (Q8IDW1 1-305): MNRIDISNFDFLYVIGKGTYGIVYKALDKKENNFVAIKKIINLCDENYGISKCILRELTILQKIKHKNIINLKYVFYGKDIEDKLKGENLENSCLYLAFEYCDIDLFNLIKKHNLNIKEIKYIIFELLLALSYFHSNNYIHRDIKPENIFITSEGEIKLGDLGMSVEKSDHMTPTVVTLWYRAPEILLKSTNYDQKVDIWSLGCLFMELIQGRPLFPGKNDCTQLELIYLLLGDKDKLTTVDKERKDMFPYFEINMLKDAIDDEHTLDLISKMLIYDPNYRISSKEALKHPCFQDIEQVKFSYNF
Chain of L-lactate dehydrogenase (Plasmodium falciparum (isolate CDC / Honduras)) (Q27743 whole entry, looked up): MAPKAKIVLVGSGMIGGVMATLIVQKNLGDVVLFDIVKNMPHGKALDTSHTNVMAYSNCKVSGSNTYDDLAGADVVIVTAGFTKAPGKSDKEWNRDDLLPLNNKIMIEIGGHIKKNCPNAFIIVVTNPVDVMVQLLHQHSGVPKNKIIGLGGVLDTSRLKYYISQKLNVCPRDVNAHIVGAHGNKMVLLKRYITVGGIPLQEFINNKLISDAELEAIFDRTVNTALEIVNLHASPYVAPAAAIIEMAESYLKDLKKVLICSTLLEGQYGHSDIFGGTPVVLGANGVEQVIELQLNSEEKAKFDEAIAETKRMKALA
Chain of Protein kinase 7 (PK7), Plasmodium falciparum 3D7 (PF3D7_0213400) (Q7YTF7 1-343): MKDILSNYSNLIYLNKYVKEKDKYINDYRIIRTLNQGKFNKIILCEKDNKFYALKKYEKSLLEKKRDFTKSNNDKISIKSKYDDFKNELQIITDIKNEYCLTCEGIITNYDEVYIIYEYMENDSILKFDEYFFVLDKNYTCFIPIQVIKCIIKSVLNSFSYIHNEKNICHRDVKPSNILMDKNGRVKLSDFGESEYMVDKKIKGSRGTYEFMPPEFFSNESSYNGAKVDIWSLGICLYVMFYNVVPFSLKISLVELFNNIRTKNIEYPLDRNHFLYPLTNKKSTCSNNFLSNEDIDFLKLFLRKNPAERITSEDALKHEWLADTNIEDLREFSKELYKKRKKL
Chain of Calcium-dependent protein kinase 4 (Plasmodium falciparum (isolate 3D7)) (Q8IBS5 whole entry, looked up): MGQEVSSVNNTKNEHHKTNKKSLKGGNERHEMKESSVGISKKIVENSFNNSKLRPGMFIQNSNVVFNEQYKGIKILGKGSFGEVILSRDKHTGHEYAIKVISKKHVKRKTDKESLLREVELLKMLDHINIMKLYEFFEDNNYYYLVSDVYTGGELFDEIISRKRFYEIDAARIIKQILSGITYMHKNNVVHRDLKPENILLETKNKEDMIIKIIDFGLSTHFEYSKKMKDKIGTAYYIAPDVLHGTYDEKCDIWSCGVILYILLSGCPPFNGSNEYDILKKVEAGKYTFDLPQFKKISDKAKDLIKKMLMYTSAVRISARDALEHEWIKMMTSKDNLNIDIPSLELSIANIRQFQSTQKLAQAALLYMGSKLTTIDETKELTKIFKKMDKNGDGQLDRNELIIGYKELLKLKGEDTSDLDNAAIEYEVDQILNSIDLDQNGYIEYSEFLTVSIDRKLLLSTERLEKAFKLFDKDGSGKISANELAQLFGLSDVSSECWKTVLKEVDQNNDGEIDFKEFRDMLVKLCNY

In the case of `COc1ccc2c(NN=Cc3cccc(C)n3)cc(-c3ccccc3)nc2c1`, the growth inhibition is 25% in assay [1] and 97% (active) in assay [4]. Further, the inhibition in assay [2] is -7%; in assay [3], 3%. Also, the outcome in assay [5], in assay [6], in assay [7] and in assay [8] was inactive.

In the case of `COc1ccc(-c2ccccc2CNc2nc(NCCc3ccc(O)cc3)nc(N3CCNCC3)n2)cc1`, the growth inhibition was 3% in assay [1] and 86% (active) in assay [4]. The values for the inhibition in assay [2] and in assay [3] were 48% and -3%, respectively. In addition, the outcome in assay [5], in assay [6], in assay [7] and in assay [8] was inactive.

Take `COc1cc(OC)cc(-c2nn(-c3ccc([N+](=O)[O-])cc3Cl)c(=S)n2Cc2ccco2)c1`: the values for the growth inhibition in assay [1] and in assay [4] were 100% (active) and 101% (active), respectively. For the same compound, the inhibition in assay [2] is 15%; in assay [3], 2%. The outcome in assay [5], in assay [6], in assay [7] and in assay [8] was inactive.

For `O=C(NCC1CCC(CNCCc2ccccc2)CC1)Nc1ccc(Cl)c(Cl)c1` (configuration not stated), the values for the growth inhibition in assay [1] and in assay [4] were -3% and 96% (active), respectively. The inhibition was 24% in assay [2] and -1% in assay [3]. Besides, the result in assay [5], in assay [6], in assay [7] and in assay [8] was inactive.

Turning to `O=S(=O)(/C=C/c1ccccc1)N(Cc1ccc(-c2ccc(CNCCc3ccccn3)cc2)cc1)CC1CCCCN1` (configuration not stated), the growth inhibition in assay [1] is 97% (active); in assay [4] it was 100% (active). The inhibition was 46% in assay [2] and -4% in assay [3]. Moreover, the result in assay [5], in assay [6], in assay [7] and in assay [8] was inactive.

`CCCNCc1ccc(-c2ccc(CN(Cc3cnc(C)cn3)C(=O)/C=C/c3ccccc3C)cc2)nc1`: the values for the growth inhibition in assay [1] and in assay [4] were 15% and 95% (active), respectively. Further, the values for the inhibition in assay [2] and in assay [3] were 7% and 5%, respectively. Also, the result in assay [5], in assay [6], in assay [7] and in assay [8] was inactive.

For `N#Cc1ccc2c(c1)CCN(CCC1CCC(NC(=O)/C=C/c3ccc(Cl)c(Cl)c3)CC1)CC2` (configuration not stated), the growth inhibition is 51% (active) in assay [1] and 100% (active) in assay [4]. The inhibition in assay [2] was 31%; in assay [3] it was -11%. Also, the outcome in assay [5], in assay [6], in assay [7] and in assay [8] was inactive.

Take `Cc1ccc(F)cc1S(=O)(=O)N1CCCCC(c2ccc(C(F)(F)F)cc2)=N1`: the values for the growth inhibition in assay [1] and in assay [4] were 75% (active) and 82% (active), respectively. For the same compound, the inhibition is 8% in assay [2] and 7% in assay [3]. Also, the outcome in assay [5], in assay [6], in assay [7] and in assay [8] was inactive.

As for `Cc1ccc(NC(=O)c2ccc(CN3CCCN(Cc4cccc(O)c4)CC3)cc2)cc1C`, the growth inhibition is 25% in assay [1] and 98% (active) in assay [4]. Also, the values for the inhibition in assay [2] and in assay [3] were 33% and 4%, respectively. Also, the outcome in assay [5], in assay [6], in assay [7] and in assay [8] was inactive.

Consider `Cc1cc(N[C@@H](CC(C)C)C(=O)NCCOc2ccccc2)nc(NCC2CCCCC2)n1`, for which the growth inhibition in assay [1] is 53% (active); in assay [4], 97% (active). For the same compound, the results for the inhibition in assay [2] and in assay [3] were 24% and -1%, respectively. Moreover, the result in assay [5], in assay [6], in assay [7] and in assay [8] was inactive.

On to `C#CCN(Cc1cc2c(=O)[nH]c(N)nc2cc1C)c1ccc(C(=O)N[C@@H](CCC(=O)O)C(=O)O)cc1`, for which the growth inhibition in assay [1] was 74% (active); in assay [4] it was 92% (active). Moreover, the results for the inhibition in assay [2] and in assay [3] were 28% and -1%, respectively. The outcome in assay [5], in assay [6], in assay [7] and in assay [8] was inactive.

With `NS(=O)(=O)c1ccc(CNC(=O)c2cnc3c(O)cccc3c2Nc2cccc(NC(=O)c3ccc(Cl)c(Cl)c3)c2)cc1`, the growth inhibition in assay [1] was 35%; in assay [4], 97% (active). For the same compound, the values for the inhibition in assay [2] and in assay [3] were 56% (active) and -1%, respectively. In addition, the outcome in assay [5], in assay [6], in assay [7] and in assay [8] was inactive.

For `Cc1nnsc1C(=O)Nc1cccc(-c2cccc(-c3nc4ccccc4[nH]3)c2)c1`, the growth inhibition in assay [1] is 34%; in assay [4] it was 100% (active). In addition, the figures for the inhibition in assay [2] and in assay [3] were 14% and 1%, respectively. Also, the outcome in assay [5], in assay [6], in assay [7] and in assay [8] was inactive.

As to `COc1cccc(C(=O)NCc2cccs2)c1Oc1ccccc1`, the growth inhibition in assay [1] was 4%; in assay [4], 98% (active). The figures for the inhibition in assay [2] and in assay [3] were -6% and -4%, respectively. Also, the result in assay [5], in assay [6], in assay [7] and in assay [8] was inactive.

Take `CC(=O)Nc1ccc(OCCCN(Cc2ccccc2C(F)(F)F)c2ccc(C(F)(F)F)c(C#N)c2)c(Cl)c1`: the growth inhibition in assay [1] was 43%; in assay [4], 85% (active). The inhibition in assay [2] is 5%; in assay [3], 3%. For the same compound, the result in assay [5], in assay [6], in assay [7] and in assay [8] was inactive.

For `Fc1ccc2nc(-c3cccc(-c4ccc(CNCCc5ccncc5)cc4)c3)[nH]c2c1`, the growth inhibition in assay [1] was 100% (active); in assay [4], 99% (active). Further, the inhibition in assay [2] was 44%; in assay [3], 4%. Further, the outcome in assay [5], in assay [6], in assay [7] and in assay [8] was inactive.

Consider `CC(C)(C)c1ccc(NC(=O)c2ccc(CN3CCCN(Cc4ccsc4)CC3)cc2)cc1`, for which the figures for the growth inhibition in assay [1] and in assay [4] were -1% and 96% (active), respectively. Also, the inhibition in assay [2] was 50% (active); in assay [3], -7%. Also, the result in assay [5], in assay [6], in assay [7] and in assay [8] was inactive.

With `COc1cc(SC)ccc1C(=O)N1CC(C)CC(C)C1` (configuration not stated), the growth inhibition in assay [1] is 66% (active); in assay [4], 98% (active). Besides, the inhibition in assay [2] was 5%; in assay [3] it was -8%. For the same compound, the outcome in assay [5], in assay [6], in assay [7] and in assay [8] was inactive.

For the compound `CC(=O)c1ccc2nc[nH]c(=O)c2c1`, the growth inhibition is 99% (active) in assay [1] and 96% (active) in assay [4]. Moreover, the inhibition in assay [2] was 79% (active); in assay [3] it was -1%. For the same compound, the outcome in assay [5], in assay [6], in assay [7] and in assay [8] was inactive.

As usually defined, the inhibition is the change of the read-out against control, counted positive when it falls.
